Inconclusive results are not listed. A call without a number means that no potency is given here. The source made the active and inactive calls. Calls come from the whole dose curve; as a rule, active = well fitted cell-killing curve with a large enough effect in the repeat runs; inconclusive = weak or mixed curves; inactive = flat fitted curve, though single readings scatter.

The test is described as follows: qHTS RealTime-Glo MT Cell Viability Assay in HepG2 cells - 16 hour (AID 1224885). Note: nearly all actives have a fitted effect of over 50% in size. The settings on record: RealTime-Glo luminescence; series mostly up to 76.8 µM. Put shortly:
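HepG2 cells (600/well) were dispensed with RealTime-Glo reagents, incubated 5 h at 37 °C, then treated with compounds in DMSO for up to 40 h. Nonlytic NanoLuc luminescence reflecting viable cells was read at each stated time point.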
In general terms: Quantitative high-throughput screening tests each substance at several concentrations.
Take `CC1=CCC(C(C)(C)O)CC1` (centres undefined): the Potency entry is “inactive”.

Consider `Nc1ncn([C@@H]2O[C@H](CO)[C@@H](O)[C@H]2O)c(=O)n1`, for which the Potency entry was “inactive”.

As for `CCOC(=O)C(C#N)=C(c1ccccc1)c1ccccc1`, the Potency entry is “inactive”.

Turning to `CCC(C)(O)CCCC(C)C` (centres undefined), the Potency result was “inactive”.

For the molecule `CCCCNS(=O)(=O)c1ccccc1`, the Potency result was “inactive”.

For the molecule `CC(C)CC(C)(O)C#CC(C)(O)CC(C)C` (centres undefined), the Potency entry was “inactive”.

As for `c1ccc2c(c1)c1cccc3ccc4cccc2c4c31`, the Potency result is “inactive”.

As to `O=C(/C=C/c1ccccc1)OCc1ccccc1`, the Potency entry was “inactive”.

On to `CC(C)(C)NC(=O)[C@H]1CC[C@H]2[C@@H]3CC[C@H]4NC(=O)C=C[C@]4(C)[C@H]3CC[C@]12C`, for which the Potency entry was “inactive”.

As to `CCCc1c(OCCCCc2nn[nH]n2)ccc(C(C)=O)c1O`, the Potency entry was “inactive”.

For `CCCCCCCCCCCO`, the Potency result was “inactive”.

As to `COc1ccc(OC)c(C(O)CNC(=O)CN)c1` (centres undefined), the Potency result was “inactive”.

Regarding `COC(=O)Nc1nc2ccc(S(=O)c3ccccc3)cc2[nH]1` (centres undefined), the Potency entry was “inactive”.

For the molecule `Cc1ncc[nH]1`, the Potency result is “inactive”.

On to `Cc1ccc(C(=O)c2cc(O)c(O)c([N+](=O)[O-])c2)cc1`, for which the Potency result is “inactive”.

For the molecule `CN1C(C(=O)Nc2ccccn2)=C(O)c2ccccc2S1(=O)=O`, the Potency entry is “inactive”.

For `Cc1c(OCC(F)(F)F)ccnc1CS(=O)c1nc2ccccc2[nH]1` (centres undefined), the Potency entry was “inactive”.

`Nc1ccc(Nc2ccccc2)cc1`: the Potency result was “inactive”.

In the case of `COc1cc([C@@H]2c3cc4c(cc3[C@H](O)[C@H]3COC(=O)[C@H]23)OCO4)cc(OC)c1OC`, the Potency entry was “inactive”.

On to `CC(C)OC=O`, for which the Potency entry is “inactive”.

As to `OC(CCl)CCl`, the Potency entry was “inactive”.

On to `CC(C)OB(OC(C)C)OC(C)C`, for which the Potency result was “inactive”.

Consider `C[Si](C)(C)O[Si](C)(C)C`, for which the Potency entry is “inactive”.

Turning to `c1cc(-c2ccncc2)ccn1`, the Potency result is “inactive”.

As to `NNc1ccc(C(=O)O)cc1`, the Potency entry is “inactive”.

With `O=C(OCc1ccccc1)c1ccccc1O`, the Potency entry is “inactive”.

As for `NC=O`, the Potency result is “inactive”.

For the molecule `Cc1cc2nc3c(=O)[nH]c(=O)nc-3n(C[C@H](O)[C@H](O)[C@H](O)CO)c2cc1C`, the Potency entry was “inactive”.

For `Nc1ncnc2nc[nH]c12`, the Potency entry was “inactive”.

As for `CC(CCC(=O)O)(c1ccc(O)cc1)c1ccc(O)cc1`, the Potency entry was “inactive”.

With `C=C(C)C1CC=C(C)CC1` (centres undefined), the Potency entry was “inactive”.

As to `Cc1[nH]c(=O)c(C#N)cc1-c1ccncc1`, the Potency result is “inactive”.

In the case of `O=C(c1ccccc1)c1ccc(O)cc1O`, the Potency entry is “inactive”.

Turning to `CCCCCCCCCC(=O)OC`, the Potency entry is “inactive”.

Take `Cc1cccc(C(=O)O)c1`: the Potency result is “inactive”.

As for `c1ccc(Nc2ccccc2)cc1`, the Potency result was “inactive”.

With `CCCC(=O)O`, the Potency entry is “inactive”.

Take `O=[N+]([O-])c1ccc2c(c1)Cc1ccccc1-2`: the Potency result was “inactive”.

Consider `OCCO`, for which the Potency result was “inactive”.
